# Hit rate of the full screen: of about 39,000 compounds, about 3,300 (8.5%) were called active. This excerpt belongs to a sample that is enriched for actives.
# System: HepG2
# Experiment: cytotoxicity call (relative viability < 0.9)
# Conditions: 10 µM
row,SMILES,cytotoxicity call
1,C[C@@H]1CN([C@@H](C)CO)C(=O)Cc2cc(NC(=O)Nc3ccc(C(F)(F)F)cc3)ccc2O[C@H]1CN(C)CC1CCCCC1,active
2,COc1ccc(S(=O)(=O)N(C)C[C@H]2OCCCC[C@H](C)Oc3ccc(NC(=O)Nc4ccccc4)cc3C(=O)N([C@@H](C)CO)C[C@H]2C)cc1,inactive
3,C[C@@H]1CCCCO[C@@H](CN(C)CC2CC2)[C@H](C)CN([C@H](C)CO)C(=O)c2cc(NC(=O)Nc3ccccc3)ccc2O1,inactive
4,C[C@H]1CN([C@@H](C)CO)C(=O)c2cccc(NC(=O)C3CC3)c2O[C@H]1CN(C)S(=O)(=O)c1ccc(F)cc1,inactive
5,C[C@H](O)C#Cc1ccc2c(c1)O[C@H](CN(C)C(=O)c1ccccc1)[C@H](C)CN([C@@H](C)CO)S2(=O)=O,inactive
6,O=C1c2ccccc2[C@@]2(Cc3ccccc3N(Cc3ccccc3)C2=O)[C@H](c2ccc(CO)cc2)N1Cc1ccccc1C(F)(F)F,inactive
7,O=C(Nc1ccc(-c2nc3cc(NC(=O)c4ccccc4Cl)ccc3o2)cc1)c1ccccc1Cl,active
8,COc1ccc(NC(=O)Nc2ccc3c(c2)C(=O)N([C@H](C)CO)C[C@H](C)[C@@H](CN(C)Cc2ccc(C(F)(F)F)cc2)OCCCC[C@H](C)O3)cc1,inactive
9,C[C@@H]1CCCCO[C@H](CN(C)S(=O)(=O)c2ccc(Cl)cc2)[C@H](C)CN([C@H](C)CO)C(=O)c2cc(NS(=O)(=O)c3cccs3)ccc2O1,inactive
10,C[C@@H]1CN([C@@H](C)CO)C(=O)Cc2cc(NC(=O)Nc3ccc(F)cc3)ccc2O[C@H]1CN(C)Cc1ccc(-c2ccccc2)cc1,active
11,COc1ccc(NC(=O)N[C@@H]2CC[C@@H](CCNC(=O)CN3CCOCC3)O[C@@H]2CO)cc1,inactive
12,Cn1cnc(S(=O)(=O)N2C[C@@H](O)COC[C@H]3O[C@H](CC(=O)NCc4cc(F)cc(F)c4)CC[C@@H]32)c1,inactive
13,C[C@H](CO)N1C[C@H](C)[C@@H](CN(C)C(=O)Nc2ccc(C(F)(F)F)cc2)OCCCC[C@H](C)Oc2ccc(NC(=O)Nc3ccc(F)cc3)cc2C1=O,inactive
14,COc1ccc(/C=C/CN(C/C=C/c2ccc(OC)cc2)CCCCNS(=O)(=O)c2cccc3cnccc23)cc1,active
15,C[C@@H]1CCCCO[C@H](CN(C)Cc2ccc(C(=O)O)cc2)[C@H](C)CN([C@H](C)CO)C(=O)c2cc(NC(=O)Nc3ccc4c(c3)OCO4)ccc2O1,inactive
16,C[C@H](CO)N1C[C@H](C)[C@@H](CN(C)Cc2ccccc2F)Oc2cc(C#CC3CC3)ccc2S1(=O)=O,inactive
17,C[C@H](CO)N1C[C@H](C)[C@H](CN(C)S(=O)(=O)c2ccc(F)cc2)Oc2ccc(NS(=O)(=O)c3ccc(F)cc3)cc2CC1=O,inactive
18,Cc1ccc(S(=O)(=O)N(C)C[C@H]2Oc3ccc(NC(=O)Nc4cccc5ccccc45)cc3CC(=O)N([C@H](C)CO)C[C@H]2C)cc1,inactive
19,Cc1cc(C)c2c(c1)NC(=O)C[C@H]2c1cccc(Cl)c1Cl,active

# Source: the antibiotic and cytotoxicity screens of Wong et al. (2023)
